Bioassay records from PubChem BioAssay.
DT40 TDP1 CPT – DT40-hTDP1 cell growth loss with CPT. Potency, µM (doses to about 46.2 µM), for the others: at the top dose activity change, negative = growth inhibition, actives largely listed as inhibitors. actives 12% (n = 420,000). chicken DT40 Tdp1-/-;hTDP1 cells + 20 nM CPT, ATP luminescence, 48 h; also: % is scaled to controls: 0 for no effect and ±100 for the full control effect; nearly all actives have a fitted effect of over 55% in size
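Chicken DT40 Tdp1-/- cells stably complemented with human TDP1 were seeded at 400 cells/well in medium containing 20 nM camptothecin, exposed to pin-transferred compounds, and grown at 37 °C for at least 48 hr. Viability was read as ATP luminescence.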
TGFb inhibitor – TGF-b pathway inhibition | HepG2 CAGA-GFP TGF-b/SMAD3 reporter, GFP fluorescence, 18 h; TGF-beta stimulated, 500 pg/mL final | Potency, µM (titrated, usually from 46.1 µM), for the others: at the top dose activity, negative = inhibition, usual class: inhibitors | actives 1.2% (n = 410,000); also: % is scaled to controls: 0 for no effect and ±100 for the full control effect; nearly all actives have a fitted effect of over 65% in size
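Inhibition was scored as loss of TGF-beta-induced (500 pg/mL final, 18 hours, 37 degrees C) GFP in HEPG2 cells carrying a CAGA-GFP reporter, in DMEM with 1% FBS. Well GFP was summed per cell; Activity was normalised to unstimulated and stimulated DMSO wells, then concentration-response fitting.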
HepG2 tox – HepG2 cytotoxicity, counter-screen for TGF-b inhibitors | actives 0.76% (n = 410,000) | HepG2 CAGA-GFP viability, ATP luminescence, 18 h | Potency, µM (top dose mostly 46.1 µM), for inactives: top-dose activity change, negative = cytotoxicity, hits mostly cytotoxic | AID 588856
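HepG2 CAGA-GFP cells (1000/well, DMEM with 1% FBS) received compound, then TGF-beta at 500 pg/mL final, and were incubated 18 hours at 37 degrees C. Viability was read by CellTiter-Glo luminescence. Media-only wells were set as complete cell-killing and DMSO as no toxicity.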
DT40 TDP1 no CPT – qHTS for Inhibitors of human tyrosyl-DNA phosphodiesterase 1 (TDP1): qHTS in cells in absence of CPT; DT40 Tdp1-/- hTDP1 cells, no CPT, ATP luminescence, 48 h; Potency, µM (series often up to 46.2 µM), for the others: top-dose activity change, negative = growth inhibition, actives largely listed as inhibitors; actives 15% (n = 420,000); also: % is scaled to controls: 0 for no effect and ±100 for the full control effect; nearly all actives have a fitted effect of over 55% in size
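No-CPT arm: Tdp1-/-;hTDP1 DT40 cells (400/well) plus compounds, incubated ≥48 hr at 37 °C. Readout CellTiter-Glo luminescence.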
HT1080 IDH1KD tx – toxicity to HT-1080 IDH1 knockdown cells (counter line); HT-1080 IDH1 knockdown viability, ATP luminescence, 48 h; Potency, µM (top dose mostly 46.1 µM), for inactives: at the top dose activity, negative = toxicity, actives largely listed as cytotoxic; actives 2% (n = 360,000); AID 686971;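 also: 0% = DMSO wells and -100% = cell-free medium wells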
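HT-1080-IDH1KD cells (IDH1 knocked down), 750/well in RPMI with 5% FBS, treated with compound 48 h at 37 degrees C. Viability by CellTiter-Glo luminescence, normalised to DMSO and no-cell wells; concentration-response curves classed.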
HT1080-NT tox – kills 2HG-producing HT-1080-NT fibrosarcoma cells | HT-1080-NT fibrosarcoma viability, CellTiter-Glo ATP luminescence, 48 h | Potency, µM (series often up to 46.1 µM), without a hit: at the top dose activity, negative = less viability, actives largely listed as cytotoxic | actives 1.6% (n = 360,000);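 also: NT is the 2HG producing partner of a matched IDH1 knockdown line; 0% = DMSO-treated cells and -100% = media-only wells without cells; nearly all actives have a fitted effect of over 55% in size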
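Viability of the 2HG-overproducing fibrosarcoma line after 48 hours of compound exposure at 37 degrees C was determined by luminescence with CellTiter-Glo, and concentration-effect curves were then fitted and categorized.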
* = called active by the depositor; ? = inconclusive; · = no result given; ! = not active in a repeat; [ ] = dose if it differs, or a comment. Hits are enriched below; roughly 17% of the tested compounds scored in any of these assays. Calls follow the shape of the dose curve; as a rule, active = well fitted curve in the direction sought with a large enough effect; inconclusive = small, poorly fitted or top-dose-only effect, or another doubt; inactive = no such curve, though single readings can be large; an effect the other way counts as inactive or inconclusive. Potency is read from the fitted curve at half-maximal effect.

SMILES | DT40 TDP1 CPT | TGFb inhibitor | HepG2 tox | DT40 TDP1 no CPT | HT1080 IDH1KD tx | HT1080-NT tox
Cc1cc(C)c(NC(=O)Cn2nnc3sc4c(c3c2=O)CCC(C(C)(C)C)C4)c(C)c1 (stereo not drawn) | 14.6µM* | -41.4% | 2.7% | 20.6µM* | · | ·
Cc1c(C)n(Cc2ccccc2)c2ccc(C(=O)NCc3ccccc3F)cc12 | 18.4µM* | 0.0% | -17.4% | 18.4µM* | · | ·
O=C(c1cnn2c1NC(c1ccco1)CC2C(F)(F)F)N1CCN(c2cccc(Cl)c2)CC1 (stereo not drawn) | 16.4µM* | ? | -14.5% | 8.2µM* | 18.4µM* | 14.6µM*
CCN(CC)S(=O)(=O)c1ccc(O)c(NC(=O)COc2ccc(S(=O)(=O)N3CCOCC3)cc2)c1 | ? | ? | 10.8% | ? | -0.1% | 4.2%
Cc1cc(NC(=O)CCN2C(=O)C3C4C=CC(C4)C3C2=O)ccc1Br (stereo not drawn) | 4.1% | 0.8% | -14.9% | -10.0% | -14.8% | -28.9%
COc1ccc(C2N(C(=O)c3ccccc3)CCN2C(=O)c2ccc(C)cc2)cc1 (stereo not drawn) | 29.1µM* | -13.7% | -15.9% | ? | -23.5% | 0.0%
COc1ccc2nc(Cl)cc(Cl)c2c1 | -1.7% | -4.4% | -48.2% | 7.7% | 19.1% | 23.7%
Cc1ccc(SCC(=O)c2c(C)nc3cc(C)ccn23)cc1 | ? | 0.9% | -11.7% | ? | -6.7% | 8.1%
CN(c1cccc(NC(=O)CN(c2ccc(C34CC5CC(CC(C5)C3)C4)cc2)S(C)(=O)=O)c1)S(C)(=O)=O | 18.4µM* | 11.2µM* | -30.7% | 20.6µM* | 20µM* | ?
CCCc1cc(=O)oc2cc(OC(C)C(=O)NCCCn3ccnc3)ccc12 (stereo not drawn) | -8.8% | 1.4% | -15.5% | 5.3% | 10.8% | 4.3%
COCCNC(=O)/C(C#N)=C/c1c(N2CCN(c3ccc(OC)cc3)CC2)nc2c(C)cccn2c1=O | 23.1µM* | -0.1% | -9.7% | 23.1µM* | -10.0% | -11.2%
COCCN1C(=O)c2ccccc2C(C(=O)Nc2ccc3c(c2)OCCO3)C1c1ccc(F)cc1 (stereo not drawn) | ? | -14.9% | -9.3% | ? | -0.1% | -1.1%
CCNC(=O)C1CCCN(C(=O)c2cccs2)CC1 (stereo not drawn) | 3.5% | 3.7% | 6.2% | 11.7% | 18.6% | 26.8%
CCOC(=O)COn1c(-n2nc(C)cc2C)nc2ccccc2c1=O | ? | -1.1% | -11.9% | 25.9µM* | -15.6% | -3.6%
Oc1ccccc1Nc1ncnc2c1oc1ccccc12 | -20.5% | -3.2% | -1.1% | -29.3% | -5.6% | -17.0%
COc1cccc(Oc2nc(-c3ccncc3)nc3ccccc23)c1 | 14.6µM* | 0.0% | -2.6% | ? | -9.8% | -12.7%
O=C1c2sc3nc4ccccc4n3c2C(=O)N1c1ccccc1Cl | 2.59µM* | -5.1% | -27.8% | 7.31µM* | -30.0% | -16.3%
CCOc1ccc(C(=O)NCc2nc(-c3ccc(Cl)cc3)no2)cc1OCC | -18.7% | -2.1% | -7.0% | ? | · | ·
CCN(c1ccccc1)S(=O)(=O)c1ccc(OC)c(NC(=O)c2cc(F)c(F)c(F)c2F)c1 | -25.0% | -0.6% | 4.0% | -17.2% | -1.9% | -0.3%
C(=N\Nc1nc2ccccc2[nH]1)/c1ccc2c(c1)OCO2 | ? | ? | -54.5% | ? | -14.5% | -15.1%
O=C1c2sc3nc4c(c(=O)n3c2C(=O)N1c1ccccc1)CCC4 | 4.11µM* | 5.3% | 5.7% | 6.51µM* | 2.5% | 1.2%
CC(=O)NC(c1cccc(F)c1)c1nc(-c2ccc(N(C)C)cc2)cs1 (stereo not drawn) | ? | -5.8% | -32.5% | ? | 23.5% | 0.2%
O=S(=O)(c1ccccc1)c1nc(-c2ccccc2)oc1N1CCCCC1 | ? | -22.0% | -14.8% | 16.4µM* | -8.4% | -2.0%[9.24 µM]
O=C(Nc1ccccc1)c1cc([N+](=O)[O-])ccc1Cl | 29.9µM*! | 3.1% | -23.1% | 28.2µM*! | -20.3% | -6.1%
CC1(C)S[C@@H]2[C@H](NC(=O)Cc3ccccc3)C(=O)N2[C@H]1C(=O)O (tested in a mixture with another compound) | -2.4% | · | · | ? | · | ·
SMILES | DT40 TDP1 CPT | TGFb inhibitor | HepG2 tox | DT40 TDP1 no CPT | HT1080 IDH1KD tx | HT1080-NT tox
Cc1cc(C)nc(/N=C(\N)Nc2cccc([N+](=O)[O-])c2)n1 | ? | 0.0% | 5.5% | ? | -1.6% | 4.5%
CCCc1cc(=O)oc2c3c(ccc12)OCN(Cc1ccccc1OC)C3 | · | 4.6% | -10.8% | · | · | ·
NC(=O)c1ccc(-c2nnc(Nc3ccc(S(N)(=O)=O)cc3)c3ccccc23)cc1 | ? | -16.9% | 9.9% | ? | 9.5% | 0.6%
Cc1oc(-c2ccccc2NC(=O)c2ccccn2)nc1CNC(=O)c1ccc(Oc2ccccc2)o1 | 1.2%[9.04 µM] | · | · | -22.8% | · | ·
O=C(CSc1nc(C(F)(F)F)cc(=O)[nH]1)Nc1cccc2ccccc12 | -2.0% | 0.0% | -2.6% | -28.0% | -3.4% | -0.3%
Cc1nn(C)c(Oc2cccc(Cl)c2)c1C#N | ? | 5.8% | -8.1% | 23.1µM* | -2.8% | 0.4%
COc1ccc(CN2[C@@H](CC(=O)O)c3ccccc3S2(=O)=O)cc1 | ? | -6.3% | -41.4% | 2.82µM*! | -0.6% | 11.1%
CN1CCN(S(=O)(=O)c2ccc(NC(=O)c3ccccc3Cl)cc2)CC1 | 11.9% | -8.5% | -16.8% | -1.1% | -0.4% | -4.0%
Cc1ccc(NC(=O)/C=C/c2ccccc2Cl)cc1Cl | -19.3% | -13.6% | -22.9% | -21.9% | · | ·
Cc1ccc(C)c(N2CCN(C(=O)c3cc4c(=O)n(Cc5ccccc5)ccc4nc3C)CC2)c1 | 16.4µM* | 10µM* | -33.5% | 23.1µM* | · | ·
Cc1ccc(-n2nc3c(N4CCC(C(=O)N5CCCCC5)CC4)nnc(C)c3c2C)cc1 | ? | ? | -18.6% | 23.1µM* | · | ·
C[C@H](NC(=O)c1nc[nH]c1C(=O)NC(c1ccccc1)c1ccccc1)C(=O)OCc1ccccc1 | 23.1µM* | ? | -12.8% | 23.1µM* | -9.6% | ?
COc1cc2c(cc1OC)CN(C(=O)CN1CCN(S(=O)(=O)c3ccccc3Br)CC1)CC2 | ? | 17.0% | -9.9% | 2.06µM* | 0.0% | 12.4%
CC1=C(C(=O)Nc2ccc(Cl)cc2)C(CC(C)C)n2nc(SCc3ccccc3C)nc2N1 (stereo not drawn) | ? | 9.6% | 1.3% | ? | · | ·
